In PubChem BioAssay AID485272 (The Scripps Research Institute Molecular Screening Center, 2010):
In all, about 330,000 compounds went through this assay and about 1,300 (0.39%) were called active.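 How the source made its calls: active means percent inhibition above a cutoff equal to the mean of all tested compounds plus 3 SD (cut at about 15% in these data); inactive means the rest.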 What follows is part of a selection rich in actives, with near analogues and random picks from the rest.

What follows are compounds tested against Protein-arginine deiminase type-4 (Homo sapiens) (UniProt Q9UM07) (assay: protein arginine deiminase 4 enzyme blockade – biochemical, fluorescence polarization, 1536-well format, primary screen (AID 485272;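 further: 0% = PAD4 with RCA probe and DMSO and 100% = probe without PAD4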)). Conditions: recombinant PAD4, RCA probe fluorescence polarization; at 6.36 µM; stronger effect = higher value.
Protein-arginine deiminase type-4 (Homo sapiens), sequence (Q9UM07 whole entry, looked up): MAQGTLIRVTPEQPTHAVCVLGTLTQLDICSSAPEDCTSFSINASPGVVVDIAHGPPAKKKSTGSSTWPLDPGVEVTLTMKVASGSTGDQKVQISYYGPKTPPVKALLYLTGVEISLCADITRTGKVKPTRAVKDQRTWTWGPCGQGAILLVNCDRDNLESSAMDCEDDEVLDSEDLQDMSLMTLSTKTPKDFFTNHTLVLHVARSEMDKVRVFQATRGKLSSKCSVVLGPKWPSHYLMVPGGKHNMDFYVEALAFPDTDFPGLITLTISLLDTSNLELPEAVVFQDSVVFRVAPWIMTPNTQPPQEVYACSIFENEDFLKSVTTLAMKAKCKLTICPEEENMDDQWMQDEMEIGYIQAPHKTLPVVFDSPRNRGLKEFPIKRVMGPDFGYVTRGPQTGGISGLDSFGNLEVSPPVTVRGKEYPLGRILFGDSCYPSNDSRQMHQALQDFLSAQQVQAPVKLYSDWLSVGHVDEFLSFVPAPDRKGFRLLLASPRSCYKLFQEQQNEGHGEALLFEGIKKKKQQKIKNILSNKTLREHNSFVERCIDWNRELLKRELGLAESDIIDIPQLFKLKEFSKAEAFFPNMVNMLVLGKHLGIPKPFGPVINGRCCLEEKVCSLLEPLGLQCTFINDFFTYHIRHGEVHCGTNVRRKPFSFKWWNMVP

inhibition, inactive:
Cc1ccc(-n2[nH]c(C)c(/C=N/NC(=O)c3cccc([N+](=O)[O-])c3)c2=O)cc1C -0.65%
COc1cc(C(=O)N2C(=O)c3cccc(N)c3C2=O)cc(OC)c1OC -3.66%
CCOc1ccc(S(=O)(=O)N2CCC(C(=O)NCc3ccccn3)CC2)cc1Cl -2.62%
COc1cc(C(F)(F)F)nc2c(Br)c(C(C)(C)C)nn12 -1.55%
CCOc1ccc(N2CC(C(=O)NCCN3C(=O)S/C(=C\c4cccnc4)C3=O)CC2=O)cc1 (centres undefined) -4.16%
O=C(NCC1CCCO1)c1ccc2ccccc2n1 (centres undefined) 0.05%
C[C@H](CO)N1C[C@H](C)[C@@H](CN(C)Cc2ccc(-c3ccccc3)cc2)Oc2ccc(NC(=O)Cn3cnnn3)cc2C1=O -5.03%
Cc1nc2ccccc2nc(C)c1=NOCc1ccc(Cl)cc1Cl -3.19%
O=C(NC(=S)Nc1ccc(Cl)cc1Cl)C1CC1 1.69%
O=C(c1ccc(F)c(S(=O)(=O)N2CCOCC2)c1)N(CCc1ccccc1)Cc1ccccc1 -3.27%
Cc1cc(N=Nc2ccc3ccccc3c2)ccc1O 1.91%
Cc1nn(-c2ccccc2)c(C)c1NC(=O)CCl 1.95%
CCOC(=O)N1CCC(NC(=O)CCc2ccccc2)CC1 1.67%
Nc1scc[n+]1Cc1cccc2cccnc12 -3.55%
CN(C(=O)CN1C(=O)CCSc2ccc(S(=O)(=O)N3CCCC3)cc21)c1ccccc1 -3.61%
Cc1cc(=O)[nH]c(SCc2cccc(F)c2)n1 3.23%
CN1CCN(S(=O)(=O)c2ccc(NC(=O)C3CCCO3)cc2)CC1 (centres undefined) 2.71%
CS/C(=C\C(=O)c1ccco1)Nc1ccccc1Cl 0.03%
CCC(CO)Oc1cc(NCc2ccccc2)c2ncn(C3CCCC3)c2c1 (centres undefined) -6.94%
C/C(=N\NC(=O)c1ccoc1C)c1ccccc1O -6.31%
Cc1cc(C(=O)CSc2nc(N)cc(=O)[nH]2)c(C)n1-c1cccc(F)c1 3.24%
NNC(=O)c1oc2nc(-c3ccccc3)cc(-c3ccco3)c2c1N -6.02%
Cc1c(NC(=O)Nc2ccccc2Cl)sc(=S)n1C -3.79%
COCC(C)n1c(C)cc(C(=O)CSc2cc(C)c3ccccc3n2)c1C (centres undefined) -0.49%
Cc1nn(C)cc1C(=O)c1ccccc1 -3.44%
CCOC(=O)c1csc(NC(=O)c2ccc(S(=O)(=O)N3CCCC3)cc2)n1 -3.23%
O=C1COc2ccc(S(=O)(=O)Nc3ccc(OC(F)(F)F)cc3)cc2N1 -0.73%
Cc1nn(C)c(C)c1NS(=O)(=O)c1ccc(OC(F)(F)F)cc1 -4.79%
COc1ccc(S(=O)(=O)N(CC(=O)NCc2ccco2)c2ccc(F)cc2)cc1 -1.25%
C[N+](C)(C)CCOP(=O)([O-])OC[C@H](O)CO 0.71%
CCOC(=O)Cn1nnnc1C -0.83%
Oc1ccc(/C=N/N(Cc2ccccc2)c2ccccc2)cc1 2.9%
Cc1nc(N2CCCC2C(=O)O)c2oc3ccccc3c2n1 (centres undefined) -1.75%
CC(NC(=O)c1ccc(Cl)cc1)C(=O)N1CCCCC1 (centres undefined) -2.13%
CC(=O)n1c(C=Nc2ccccc2)c(O)c2ccccc21 -8.69%
COC(=O)c1ccc(NC(=O)CSc2nncn2-c2cccnc2)cc1 6.18%
COc1ccc(C2(O)C(=O)Nc3ccccc32)cc1 (centres undefined) 0.37%
CC(=O)NS(=O)(=O)c1ccc(N/C(N)=N/c2nc(C)cc(C)n2)cc1 -0.78%
CC1(OC(=O)C2CCCC2)C(=O)C=C2C=C(c3ccc(C#N)cc3)OC=C2C1=O (centres undefined) 4.94%
CCCCN(C)CCNC(=O)CSCc1ccc(C)cc1 -2.21%
Cn1c(NC(=O)c2ccccc2)nc2ccccc21 -1.36%
COc1ccccc1N1CC(C(=O)NCCN2C(=O)S/C(=C\c3cccnc3)C2=O)CC1=O (centres undefined) 1.63%
CC(=O)Nc1ccc(N2C(=O)CCC2=O)cc1C 1.44%
CCOC(=O)CN(C(=O)COc1nc(C)cc(C)c1C#N)c1ccc(Cl)cc1 5.17%
CC(=O)Nc1ccc(SCC(=O)Nc2ccccc2Oc2ccccc2)cc1 2.48%
O=C(Nc1ccc2oc(-c3ccccc3F)nc2c1)c1ccco1 -5.36%
CC(=O)N(CN1C(=O)C2C3C=CC(C3)C2C1=O)c1cccc(Cl)c1 (centres undefined) -2.02%
CC(=O)c1c(C)[nH]c(C(=O)COC(=O)CCOc2ccc(C)cc2)c1C -5.3%
Cc1nn(Cc2ccccc2)c2c1C(c1ccccc1)C(C#N)=C(N)O2 (centres undefined) -0.16%
COC(=O)c1c(C)oc2ccc(N(C(=O)Oc3ccccc3)S(=O)(=O)c3ccccc3)cc12 -4.57%
COc1cc(OC)cc(C(=O)Nc2ccc(-c3nc4ccccc4o3)c(O)c2)c1 -9.35%
COC(=O)C1=C(C)NC(=S)NC1c1ccc(OCC(=O)N2CC(C)OC(C)C2)c(OC)c1 (centres undefined) -1.31%
Cc1ccc(-c2nn(-c3ccccc3)cc2/C=C2\SC(=S)N(CCCCCC(=O)O)C2=O)o1 -0.43%
CC(C)c1nc(CNC(=O)CC2C(=O)NCCN2Cc2ccoc2)cs1 (centres undefined) 5.06%
CCOc1ccc(N=C2NC(=O)S/C2=C\c2ccc(O)cc2)cc1 -1.95%
CCOc1ccc(Br)cc1S(=O)(=O)Nc1ccc(C(=O)OC(C)C(=O)N(C)c2ccccc2)cc1 (centres undefined) 2.93%
O=C(N1CCOCC1)N(Cc1ccccc1)c1ccccn1 -6.6%
N#C/C(=C(/O)Cc1cccc2ccccc12)c1nc2ccccc2s1 -0.3%
CC(NC(=O)c1cc(=O)[nH]c2ccccc12)c1ccc(F)cc1F (centres undefined) -7%
OC1CSc2nc3ccccc3n2C1 (centres undefined) -1.87%
CC(C)N(Cc1ccccc1)C(=O)COC(=O)c1ccccc1SCC(=O)N1CCCC1 -1.69%
Cc1nc(C)c(C(=O)Nc2ccc(C)c(F)c2)o1 -0.93%
CC(C)Oc1ccc(S(=O)(=O)N2CCOCC2)cc1NC(=O)C1CSC2(C)CCC(=O)N12 (centres undefined) -1.2%
CC(C)CC(=O)NC(=S)Nc1ccc(F)cc1F -0.18%
COc1ccc(C)cc1Nc1nc(C)nc2c1oc1ccccc12 1.33%
CC(C)CC(=O)N1CCC(O)(CS(=O)(=O)Cc2ccccc2)CC1 -3.05%
O=C(Cc1ccc2c(c1)CCCC2)Nc1ccccc1Cl 1.33%
CCn1c(SCC(=O)Nc2sc(C)c(C)c2C#N)nnc1C1CC1 -2.74%
COc1cc(C(=O)NCc2cc3cc(Cl)ccc3n2C)cc(OC)c1OC 0.12%
O=C(O)c1ccc(COc2c(F)c(F)cc(F)c2F)o1 -4.92%
CC(C)(C)NC(=O)NC(=O)COC(=O)C1(C)CC1(Cl)Cl (centres undefined) -0.93%
Cc1[nH]n(-c2ccc([N+](=O)[O-])cc2)c(=O)c1C=NCCN1CCN(C(=O)c2ccccc2F)CC1 -1.51%
COc1cccc(NC(=O)C2C(c3ccccc3)C2(Cl)Cl)c1 (centres undefined) -7.27%
COc1ccc(S(=O)(=O)N2CCOCC2)cc1NC(=O)CSc1nnc(NC2CC2)s1 -2.8%
COc1ccc(N2CCN(C3CC(=O)N(c4ccc5c(c4)OCCO5)C3=O)CC2)cc1 (centres undefined) -4.31%

inhibition, active:
O=C(Nc1ccccc1Cl)/C(Cl)=C(\Cl)S(=O)c1ccccc1 (centres undefined) 16.5%
O=C(CCn1c(SCC(=O)c2ccccc2)nc2ccccc2c1=O)NCc1ccc(F)cc1 67.8%
Cc1nn(C)cc1N1C(=O)c2cccc3c(N)ccc(c23)C1=O 26.9%
CN(C)S(=O)(=O)c1cccc(-c2nn(-c3ccccc3)cc2/C=C2\SC(=S)N(CC(=O)O)C2=O)c1 29.1%
COC(=O)CCCC1=CC2=CC(=O)C(C)(OC(=O)c3cccs3)C(=O)C2=CN1CC1CC1 (centres undefined) 18.5%
COc1ccccc1CNC(=O)C1CCN(c2nc3ccccc3o2)CC1 23%
Nc1ccc2nc3c(=O)[nH]c(=S)[nH]c3nc2c1 31.8%
CCOc1c(Br)cc(/C=C2\C(=O)N(CCC#N)N=C2C)cc1OC 57.8%
CC(C)C(NC(=O)c1ccc(Cl)cc1)C(=O)O (centres undefined) 33.2%
COc1ncnc2c1N=C1CC(C)(C)CC(N)=C1S2 16.7%
CN(C)c1ccc(N/C=C/C(=O)C(F)(F)F)cc1 38.9%
CCOc1[nH]n(-c2ccc(Cl)cc2)c(=O)c1C=Nc1ccc(O)cc1 26.1%
CC(=O)N(c1ccc2oc(=O)sc2c1)S(=O)(=O)c1ccc(C)cc1 19.6%
Cc1cc(C(=O)CSc2nc(N)cc(=O)[nH]2)c(C)n1CCc1ccc(Cl)cc1 23.8%
COc1cc(C(=O)NCc2ccc3c(c2)cc(C)n3C)cc(OC)c1OC 26.2%
O=c1[nH]n(-c2ccc([N+](=O)[O-])cc2)c(=O)c2ccccc12 31.3%
CN1c2ccc(C=O)c3c(C=O)ccc(c23)N(C)C1(C)C 54.5%
COc1ccc(C2NC(=S)NC3=C2CCc2ccccc23)cc1OC (centres undefined) 19.6%
O=S(=O)(Nc1ccc(O)c2ccccc12)c1ccc(OC(F)(F)F)cc1 20.5%
